Data: PubChem BioAssay (EPA / NIEHS)
Activity calls are given as the source filed them. Rule for the calls: active = hit-call score of the fitted dose curve at least 0.9, where 1 is the maximum; inactive = score below 0.9.

Columns and labels:
Settings in all cases: primary human HUVEC with PBMC; actives raise or lower the signal
[1] = read-out: Monocyte Chemoattractant Protein-1 (MCP1), CCL2 (gene 6347); assay: BSK_LPS_MCP1: BioMAP Diversity Plus: LPS Assay for Monocyte Chemoattractant Protein-1 (MCP1) Biomarker Activity (AID 2283081);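 for AC50: secreted MCP-1 protein quantified by ELISA in culture supernatant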
Outline: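 Values derive from bidirectional fitting against DMSO of ELISA-measured MCP-1 in a human primary endothelial and mononuclear cell co-culture, 24 h after chemical addition under LPS activation.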

[2] = BSK_LPS_PGE2: BioMAP Diversity Plus: LPS Assay for Prostaglandin E2 (PGE2) Biomarker Activity (AID 2283082)
Outline: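 Endpoint derived from bidirectional curve fitting versus DMSO of ELISA-measured PGE2 in LPS-stimulated human primary vascular co-culture (HUVEC with PBMC) harvested at 24 h.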

[3] = read-out: Macrophage colony-stimulating factor (MCSF), CSF1 (gene 1435); assay: BSK_LPS_MCSF: BioMAP Diversity Plus: LPS Assay for Macrophage colony-stimulating factor (MCSF) Biomarker Activity (AID 2283083)
Outline: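 Bidirectional fit versus DMSO of ELISA-measured M-CSF in co-cultured human umbilical vein endothelial cells and PBMC, sampled 24 h after dosing.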

[4] = read-out: Tissue Factor, F3 (gene 2152); assay: BSK_LPS_TissueFactor: BioMAP Diversity Plus: LPS Assay for Tissue Factor Biomarker Activity (AID 2283084)
Outline: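 Read-out: CD142 ELISA, 24 h. System: LPS-driven human endothelial/PBMC co-culture. Analysis: up- or down-signal fitted against DMSO.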

[5] = read-out: Tumor necrosis factor (Homo sapiens) (UniProt P01375); assay: BSK_LPS_TNFa: BioMAP Diversity Plus: LPS Assay for Tumour Necrosis Factor alpha (TNFa) Biomarker Activity (AID 2283085)
Outline: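 Primary human vascular co-culture of HUVEC and PBMC; TNFa ELISA 24 h after treatment, analysed as increase or decrease relative to DMSO control.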

[6] = read-out: Vascular cell adhesion molecule 1 (VCAM1), VCAM1 (gene 7412); assay: BSK_LPS_VCAM1: BioMAP Diversity Plus: LPS Assay for Vascular cell adhesion molecule 1 (VCAM1) Biomarker Activity (AID 2283086)
Outline: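 Primary human vascular co-culture (umbilical vein endothelium plus PBMC) stimulated with LPS received chemical; 24 h later VCAM-1 was read by ELISA. Overt cytotoxicity was assessed by sulforhodamine B staining of parallel cultures at the same time point.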

CD38, CD38 (gene 952) = assay: BSK_SAg_CD38: BioMAP Diversity Plus: SAg Assay for CD38 Biomarker Activity (AID 2283087)
Outline: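 Fluorescence ELISA of cell-surface CD38 served as the read-out, with either increase or decrease fitted against DMSO controls. Cells were a human umbilical vein endothelium plus PBMC co-culture under SEB/TSST-1 stimulation, measured 24 h after dosing.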

CD40, CD40 (gene 958) = assay: BSK_SAg_CD40: BioMAP Diversity Plus: SAg Assay for CD40 Biomarker Activity (AID 2283088)
Outline: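 Endpoint derived by fitting increases or decreases versus DMSO controls. CD40 is detected by fluorescence ELISA in a human vascular co-culture of endothelium and PBMC at 24 h.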

CD69, CD69 (gene 969) = assay: BSK_SAg_CD69: BioMAP Diversity Plus: SAg Assay for CD69 Biomarker Activity (AID 2283089);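 for AC50: cell surface CD69 protein quantified by ELISA with fluorescence detection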
Outline: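 HUVEC co-cultured with PBMC were dosed with chemical, and CD69 was measured by ELISA with fluorescence read-out 24 h later. Bidirectional curve fitting used DMSO as negative control and activity baseline.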

[7] = read-out: Monocyte Chemoattractant Protein-1 (MCP1), CCL2 (gene 6347); assay: BSK_SAg_MCP1: BioMAP Diversity Plus: SAg Assay for Monocyte Chemoattractant Protein-1 (MCP1) Biomarker Activity (AID 2283090)
Outline: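 MCP-1 levels in the endothelial–PBMC SAg co-culture were quantified by ELISA at 24 h post-dosing; both increases and decreases versus DMSO scored. Cytotoxicity monitored by SRB total protein in parallel cultures.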

Measured: AC50

Sequence of Tumor necrosis factor (Homo sapiens) (P01375 whole entry, looked up): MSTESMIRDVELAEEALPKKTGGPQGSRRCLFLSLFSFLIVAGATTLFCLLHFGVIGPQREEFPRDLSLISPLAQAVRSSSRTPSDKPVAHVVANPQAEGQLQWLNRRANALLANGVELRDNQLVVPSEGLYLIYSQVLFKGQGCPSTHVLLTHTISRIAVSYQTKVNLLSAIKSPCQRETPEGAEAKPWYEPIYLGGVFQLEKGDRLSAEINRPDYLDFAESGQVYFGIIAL

c1ccc(Oc2ccccc2)cc1
inactive: all assays above

COc1ccc(CCN2CCC(Nc3nc4ccccc4n3Cc3ccc(F)cc3)CC2)cc1
active: CD38, CD38 (gene 952) 5 µM | CD69, CD69 (gene 969) 5 µM
inactive: all other assays above

O=C(Nc1ccc2c(O)c(N=Nc3ccc(N=Nc4ccc(S(=O)(=O)O)cc4)cc3)c(S(=O)(=O)O)cc2c1)c1ccccc1
inactive: all assays above

CC(C)(N=C=O)c1cccc(C(C)(C)N=C=O)c1
inactive: all assays above

c1ccc(CCc2ccccc2)cc1
inactive: [1] | [2] | [5]
active: [3] 31.2 µM | [4] 31.1 µM | [6] 31.8 µM | CD38, CD38 (gene 952) 30.2 µM | CD40, CD40 (gene 958) 30.9 µM | CD69, CD69 (gene 969) 30 µM | [7] 31.5 µM

Oc1c(Cl)cc(Cl)c(Cl)c1Cc1c(O)c(Cl)cc(Cl)c1Cl
active: [1] 32.5 µM | [3] 11.6 µM | [4] 27.7 µM | [5] 20 µM | [6] 22.6 µM | CD38, CD38 (gene 952) 2.31 µM | CD40, CD40 (gene 958) 7.61 µM | CD69, CD69 (gene 969) 5.19 µM | [7] 5.46 µM
inactive: [2]

Cc1cc(CCC(=O)OCCOCCOCCOC(=O)CCc2cc(C)c(O)c(C(C)(C)C)c2)cc(C(C)(C)C)c1O
inactive: all assays above
